Test results from PubChem BioAssay.
For some of these results: Entries with a potency or affinity are not part of this list. Calls of active or inactive are those of the source.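 How the source made its calls, unless noted: active means calcium signal cut by more than 3 SD below the full-agonist control yet still positive, in both repeats and the earlier primary screen; inactive means the rest.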

Columns and labels:
[1] = system: TRPC4 beta (transient receptor potential cation channel C4), mouse; assay: TRPC4 cation channel opening, retest – cell-based, Fluo4 calcium, HEK293 TRPC4beta/mu-opioid, duplicates, 10 µM, confirmation (AID 2426;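 active means fluorescence ratio normalized to control raised more than 50% in primary screen plus both repeat runs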;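 on activation: percent rise of integrated ratio over buffer wells lacking compound which define 0%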); details: Fluo4 calcium fluorescence, at 10 µM; hits give high values
[2] = system: transient receptor potential cation channel C4 beta (TRPC4), mouse; assay: TRPC4 cation channel opening, second retest – cell-based, second round, Fluo4, HEK293 TRPC4beta/mu-opioid, 1 µM, confirmation (AID 2461;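 active means primary screen active and over 50% activation in each of two duplicate runs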;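 on activation: 0% = wells without test compound as baseline of integrated fluorescence ratio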); details: Fluo4 calcium fluorescence, at 1 µM; hits give high values
[3] = system: TRPC4 (transient receptor potential cation channel C4 beta), mouse; assay: potentiation of DAMGO EC20 TRPC4 response – cell-based, second round, Fluo-4, HEK293 TRPC4beta/mu-opioid, 1 µM, confirmation (AID 2554;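 active means primary screen hit whose fluorescence ratio, in both repeats, exceeds the weak agonist control mean by 3 SD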); details: DAMGO EC20, Fluo-4 calcium flux, at 1 µM; hits give high values
[4] = system: TRPC4 beta (transient receptor potential cation channel C4), mouse; assay: potentiation of DAMGO EC20 TRPC4 response – cell-based, Fluo-4, HEK293 TRPC4beta/mu-opioid, confirmation (AID 2555;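 active means primary screen hit whose calcium fluorescence ratio, in both repeats, exceeds the weak agonist control mean by 3 SD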); details: DAMGO EC20, Fluo-4 calcium flux, at 10 µM; hits give high values
[5] = target: Short transient receptor potential channel 4 (Mus musculus) (UniProt Q9QUQ5); assay: blockers of DAMGO-evoked TRPC4 calcium flux – cell-based, Fluo4, HEK293 TRPC4beta/mu-opioid, confirmation (AID 2636); details: at 10 µM; hits give high values
Sequence of Short transient receptor potential channel 4 (Mus musculus) (Q9QUQ5 whole entry, looked up): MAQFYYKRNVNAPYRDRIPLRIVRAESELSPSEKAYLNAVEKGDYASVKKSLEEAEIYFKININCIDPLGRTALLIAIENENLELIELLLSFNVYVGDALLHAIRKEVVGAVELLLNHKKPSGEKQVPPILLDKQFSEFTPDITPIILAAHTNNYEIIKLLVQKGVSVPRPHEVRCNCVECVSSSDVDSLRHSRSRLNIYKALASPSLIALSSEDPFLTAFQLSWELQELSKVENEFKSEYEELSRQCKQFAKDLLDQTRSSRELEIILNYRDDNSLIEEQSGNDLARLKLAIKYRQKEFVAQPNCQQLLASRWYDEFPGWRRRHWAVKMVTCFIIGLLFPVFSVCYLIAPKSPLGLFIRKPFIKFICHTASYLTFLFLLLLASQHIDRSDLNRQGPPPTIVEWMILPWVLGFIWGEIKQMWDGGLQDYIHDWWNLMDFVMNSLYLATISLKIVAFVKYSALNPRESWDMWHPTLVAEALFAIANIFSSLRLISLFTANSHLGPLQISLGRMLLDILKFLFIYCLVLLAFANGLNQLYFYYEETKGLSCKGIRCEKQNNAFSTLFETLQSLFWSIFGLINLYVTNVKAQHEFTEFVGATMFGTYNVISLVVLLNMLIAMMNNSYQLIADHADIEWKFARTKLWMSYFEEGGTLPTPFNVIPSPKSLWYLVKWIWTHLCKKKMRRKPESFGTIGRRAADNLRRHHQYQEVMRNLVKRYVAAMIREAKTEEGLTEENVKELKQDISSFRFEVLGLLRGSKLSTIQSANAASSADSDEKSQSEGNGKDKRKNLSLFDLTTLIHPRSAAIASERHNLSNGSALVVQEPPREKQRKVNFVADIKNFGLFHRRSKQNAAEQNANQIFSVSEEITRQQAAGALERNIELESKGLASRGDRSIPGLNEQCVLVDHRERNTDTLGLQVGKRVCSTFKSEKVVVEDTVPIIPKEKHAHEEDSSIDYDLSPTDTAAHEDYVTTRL

[6] = target: Short transient receptor potential channel 4 (Mus musculus) (UniProt Q9QUQ5); assay: blockers of DAMGO-evoked TRPC4 calcium flux – cell-based, second round, Fluo4, HEK293 TRPC4beta/mu-opioid, 1 µM, confirmation (AID 2637;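 active means calcium signal ratio cut to more than 3 SD under the fully stimulated control mean yet still positive, in both repeats and the primary screen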); details: at 1 µM; hits give high values
[7] = target: Short transient receptor potential channel 4 (Mus musculus) (UniProt Q9QUQ5); assay: potentiation of DAMGO-evoked TRPC4 calcium signal – cell-based, HEK293 TRPC4/mu-opioid, Fluo-4 calcium, EC20 DAMGO, dose response (AID 434941;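 active means earlier screen potentiator hit that boosts the TRPC4 ion channel at some dose, with a dose response; inactive means no potentiation, no dose response, or not a prior hit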;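 further: calcium entry triggered by an EC20 dose of DAMGO at the co-expressed mu-opioid receptor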)
[8] = target: Short transient receptor potential channel 4 (Mus musculus) (UniProt Q9QUQ5); assay: block of DAMGO-driven TRPC4 calcium entry – cell-based, HEK293 TRPC4/mu-opioid, Fluo-4 calcium, dose response (AID 434942;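 active means primary screen inhibitor hit that blocks the TRPC4 channel at some tested dose, yielding a dose curve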)
[9] = target: Short transient receptor potential channel 6 (Mus musculus) (UniProt Q61143); assay: TRPC6 blockade by TRPC4 inhibitor hits – cell-based, HEK293, membrane potential dye, duplicate, selectivity assay for TRPC4 inhibitor project, confirmation (AID 434948;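 active means active in primary screen and both duplicates, each dropping signal beyond three positive-control SD with fluorescence still positive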); details: HEK293 TRPC6, membrane potential dye fluorescence, at 10 µM, stimulated with maximal-effect acetylcholine; hits give high values
Sequence of Short transient receptor potential channel 6 (Mus musculus) (Q61143 whole entry, looked up): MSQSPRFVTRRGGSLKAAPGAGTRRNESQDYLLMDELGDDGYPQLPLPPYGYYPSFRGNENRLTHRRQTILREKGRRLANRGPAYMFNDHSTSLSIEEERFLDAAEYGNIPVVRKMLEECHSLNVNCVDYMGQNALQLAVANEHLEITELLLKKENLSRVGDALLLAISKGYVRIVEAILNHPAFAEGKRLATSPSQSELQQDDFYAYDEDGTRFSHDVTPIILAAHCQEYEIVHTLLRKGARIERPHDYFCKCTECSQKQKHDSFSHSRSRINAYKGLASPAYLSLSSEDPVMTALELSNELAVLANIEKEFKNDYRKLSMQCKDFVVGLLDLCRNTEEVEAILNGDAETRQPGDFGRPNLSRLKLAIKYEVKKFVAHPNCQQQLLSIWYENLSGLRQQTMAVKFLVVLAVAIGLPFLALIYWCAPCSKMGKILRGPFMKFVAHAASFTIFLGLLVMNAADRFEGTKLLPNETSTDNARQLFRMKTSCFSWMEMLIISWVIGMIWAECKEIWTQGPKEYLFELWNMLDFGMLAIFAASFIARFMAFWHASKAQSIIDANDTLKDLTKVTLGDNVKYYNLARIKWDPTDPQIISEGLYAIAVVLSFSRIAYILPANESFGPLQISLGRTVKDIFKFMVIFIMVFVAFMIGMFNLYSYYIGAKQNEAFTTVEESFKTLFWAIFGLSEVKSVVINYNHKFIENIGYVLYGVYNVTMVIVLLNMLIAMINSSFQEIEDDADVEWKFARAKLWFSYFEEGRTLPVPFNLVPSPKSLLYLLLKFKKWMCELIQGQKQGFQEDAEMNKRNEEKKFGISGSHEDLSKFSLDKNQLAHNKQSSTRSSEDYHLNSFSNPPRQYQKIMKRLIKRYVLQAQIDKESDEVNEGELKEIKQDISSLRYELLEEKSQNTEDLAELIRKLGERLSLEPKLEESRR

[10] = target: Short transient receptor potential channel 6 (Mus musculus) (UniProt Q61143); assay: TRPC6 opening by TRPC4 activator hits – cell-based, HEK293, membrane potential dye, duplicate, selectivity assay for TRPC4 activator project, confirmation (AID 434950;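 active means membrane potential signal rise above negative control mean plus 3 SD in both duplicates, also active in the earlier TRPC4 screen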;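 on activation: 0% = buffer only wells and 100% = acetylcholine maximal-effect wells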); details: HEK293 TRPC6, membrane potential fluorescence, at 10 µM; activation: hits give high values; outcome: activation
[11] = target: Short transient receptor potential channel 6 (Mus musculus) (UniProt Q61143); assay: positive modulators of mouse TRPC6 channel – HEK293 cells, membrane potential dye, duplicate, selectivity assay for TRPC4 potentiator project, confirmation (AID 434952;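 active means compound raising the membrane signal above positive-control mean plus 3 SD in both repeats, and a primary screen hit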); details: HEK293 TRPC6, membrane potential dye fluorescence, at 10 µM, maximal acetylcholine added after compound; hits give high values
[12] = target: Short transient receptor potential channel 4 (Mus musculus) (UniProt Q9QUQ5); assay: calcium flux activators in TRPC4/5HT1a cells, counter-screen for TRPC4 activator project, cell-based, second counter screen, HEK293 TRPC4/5HT1a, Fluo-4 (AID 434977;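 active means calcium signal rise above buffer-control mean plus 5 SD in both duplicates, and also a hit in the primary screen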;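 on activation: plate controls were assay buffer for no effect and maximal serotonin response for full effect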); details: Fluo-4 calcium flux, at 10 µM; hits give high values
[13] = serotonin-gated TRPC4 signal block – cell-based, second counter screen, HEK293 TRPC4/5HT1a, Fluo-4, counter-screen for TRPC4 inhibitor project, confirmation (AID 434978;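 active means primary screen active whose calcium signal fell more than 3 SD beyond the full-serotonin control mean in both duplicate plates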;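 further: serotonin given first at submaximal then at maximal dose after compound preincubation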); details: Fluo-4 calcium flux, at 10 µM, serotonin added to trigger calcium flux; hits give high values
[14] = system: TRPC4 (mouse), co-expressed with 5HT1a in HEK293; assay: enhancement of serotonin-evoked TRPC4 response – cell-based, second counter screen, HEK293 TRPC4/5HT1a, Fluo-4, counter-screen for TRPC4 potentiator project, confirmation (AID 434979;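 active means signal rise over 3 SD above mean of control wells given weak agonist, in both repeats and first screen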); details: Fluo-4 calcium flux, at 10 µM, serotonin added at its EC20 dose; hits give high values
[15] = nonspecific calcium rise without TRPC4 – cell-based, HEK293 mu-opioid receptor line, counter-screen for TRPC4 activator project, confirmation (AID 449723;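 active means hit in primary screen, with calcium signal over 5 SD above buffer well mean in both duplicates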;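 further: counter screen cells carry the mu-opioid receptor alone and lack TRPC4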); details: HEK293 mu-opioid cells, Fluo-4 calcium fluorescence, at 10 µM; hits give high values
[16] = nonspecific potentiation of DAMGO calcium response – cell-based, HEK293 mu-opioid receptor line, counter-screen for TRPC4 allosteric potentiator project, confirmation (AID 449724;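 active means calcium signal rise more than 3 SD above the low-dose agonist control mean, in both duplicate plates and the primary screen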); details: HEK293 mu-opioid receptor cells, Fluo-4 calcium flux, at 10 µM, compound added before EC20 DAMGO stimulus; hits give high values
[17] = nonspecific flux increase, KCNQ1-free cells – parental CHO cells, counter-screen for KCNQ1 potentiator project (AID 493006;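 active means duplicate-averaged activation above buffer control mean plus 5 SD of those controls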;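 on activation: fluorescence ratio of max minus min over baseline after K+ and Tl+ depolarization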); details: parental CHO-K1 cells, FluxOR thallium flux, at 10 µM; hits give high values
[18] = target: Potassium voltage-gated channel subfamily KQT member 1 (Homo sapiens) (UniProt P51787); assay: enhancement of KCNQ1 channel thallium flux – FluxOR thallium flux, CHO cells, duplicates, confirmation (AID 493007;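 active means potentiation averaged over duplicate wells exceeding buffer-only control mean by more than 3 SD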;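 on outcome: cells depolarized by a potassium plus thallium sulfate stimulus after compound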;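 on potentiation: 0% = buffer-only wells and 100% = R-L3 activator control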); details: KCNQ1 cell line, FluxOR thallium flux fluorescence, at 10 µM; hits give high values, % of reference activator effect, buffer zero
Sequence of Potassium voltage-gated channel subfamily KQT member 1 (Homo sapiens) (P51787 whole entry, looked up): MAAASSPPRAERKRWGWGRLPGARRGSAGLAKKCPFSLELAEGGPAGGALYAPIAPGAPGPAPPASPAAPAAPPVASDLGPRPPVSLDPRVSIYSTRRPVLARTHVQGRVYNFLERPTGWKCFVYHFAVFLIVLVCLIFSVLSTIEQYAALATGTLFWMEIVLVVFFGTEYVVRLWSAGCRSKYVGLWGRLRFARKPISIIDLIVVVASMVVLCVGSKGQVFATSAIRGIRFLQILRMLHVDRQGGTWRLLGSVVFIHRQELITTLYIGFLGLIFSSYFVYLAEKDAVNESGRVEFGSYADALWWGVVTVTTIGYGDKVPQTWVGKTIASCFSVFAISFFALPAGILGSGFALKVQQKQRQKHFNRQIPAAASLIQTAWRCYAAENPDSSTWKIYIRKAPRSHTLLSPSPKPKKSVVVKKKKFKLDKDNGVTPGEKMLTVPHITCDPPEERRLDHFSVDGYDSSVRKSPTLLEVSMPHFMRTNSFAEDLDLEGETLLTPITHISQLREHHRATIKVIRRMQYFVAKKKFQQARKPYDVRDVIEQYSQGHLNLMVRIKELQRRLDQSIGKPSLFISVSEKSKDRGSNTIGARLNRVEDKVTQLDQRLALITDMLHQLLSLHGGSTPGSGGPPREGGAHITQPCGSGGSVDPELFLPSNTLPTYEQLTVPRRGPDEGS

[19] = target: Potassium voltage-gated channel subfamily KQT member 2 (Rattus norvegicus) (UniProt O88943); assay: KCNQ2 thallium flux enhancement – KCNQ2-CHO-K1 cells, selectivity assay for KCNQ1 potentiator project (AID 493009;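 active means mean duplicate potentiation above the buffer control mean plus 5 SD of buffer wells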;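 further: assay conditions were tuned for KCNQ1 rather than KCNQ2 modulators; signal is max minus min fluorescence divided by baseline after thallium stimulus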); details: FluxOR thallium flux fluorescence, at 10 µM; hits give high values, scaled: buffer 0, activator control 100
Sequence of Potassium voltage-gated channel subfamily KQT member 2 (Rattus norvegicus) (O88943 whole entry, looked up): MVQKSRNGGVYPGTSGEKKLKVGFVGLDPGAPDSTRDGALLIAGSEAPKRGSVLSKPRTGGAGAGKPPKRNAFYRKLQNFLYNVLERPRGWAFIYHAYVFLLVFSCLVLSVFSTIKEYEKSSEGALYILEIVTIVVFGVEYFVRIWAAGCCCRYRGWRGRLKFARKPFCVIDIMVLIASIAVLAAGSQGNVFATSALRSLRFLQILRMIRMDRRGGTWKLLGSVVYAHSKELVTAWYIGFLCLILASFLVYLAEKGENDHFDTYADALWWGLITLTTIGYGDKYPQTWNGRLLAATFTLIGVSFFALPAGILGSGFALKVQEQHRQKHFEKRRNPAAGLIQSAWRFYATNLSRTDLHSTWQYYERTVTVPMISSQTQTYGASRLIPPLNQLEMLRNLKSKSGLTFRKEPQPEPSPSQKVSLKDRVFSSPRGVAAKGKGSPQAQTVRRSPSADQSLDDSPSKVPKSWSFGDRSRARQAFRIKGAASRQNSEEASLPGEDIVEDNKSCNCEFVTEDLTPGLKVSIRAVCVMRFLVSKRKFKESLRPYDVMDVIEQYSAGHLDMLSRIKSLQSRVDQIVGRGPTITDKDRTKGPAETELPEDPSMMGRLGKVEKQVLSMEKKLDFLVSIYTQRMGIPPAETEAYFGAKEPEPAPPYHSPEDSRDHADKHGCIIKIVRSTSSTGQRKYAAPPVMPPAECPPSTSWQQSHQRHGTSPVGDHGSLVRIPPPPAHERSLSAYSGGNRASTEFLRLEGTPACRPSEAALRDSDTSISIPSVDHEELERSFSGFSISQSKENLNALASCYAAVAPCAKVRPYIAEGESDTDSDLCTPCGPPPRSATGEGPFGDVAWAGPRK

[20] = target: Potassium voltage-gated channel subfamily KQT member 1 (Homo sapiens) (UniProt P51787); assay: KCNQ1 activators by electrophysiology – IonWorks patch clamp, KCNQ1-CHO cells, orthogonal assay for KCNQ1 potentiator project, confirmation (AID 493184;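 active means current rise at least 3 SD above the untreated control mean in each of two repeat wells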); details: automated patch clamp current, at 10 µM; hits give high values

CCCc1ccc(OCC(=O)NNC(=S)NC(=O)c2ccco2)cc1
active: activation [12] 46.5% | activation [17] 164% | potentiation [18] 79.5% | potentiation [19] 216%
inactive: outcome [1] | outcome [2] | outcome [3] | outcome [4] | outcome [5] | outcome [6] | outcome [7] | outcome [8] | outcome [9] | outcome [10] | outcome [11] | outcome [13] | outcome [14] | outcome [15] | outcome [16] | outcome [20]

CCOc1ccccc1OCC(=O)Nc1cc(S(=O)(=O)N2CCCCC2)ccc1N1CCN(CC)CC1
active: activation [1] 195% | activation [12] 45%
inactive: outcome [2] | outcome [3] | outcome [4] | outcome [5] | outcome [6] | outcome [7] | outcome [8] | outcome [9] | outcome [10] | outcome [11] | outcome [13] | outcome [14] | outcome [15] | outcome [16] | outcome [17] | outcome [18] | outcome [19] | outcome [20]

O=C(NCCc1ccccn1)C(F)(F)C(F)(F)C(F)(F)C(F)(F)C(F)(F)C(F)F
inactive: outcome [2] | outcome [3] | outcome [4] | outcome [5] | outcome [6] | outcome [7] | outcome [8] | outcome [9] | outcome [10] | outcome [11] | outcome [13] | outcome [14] | outcome [15] | outcome [16]
active: activation [1] 178% | activation [12] 46%

O=C1CC(O)(C(F)(F)F)Oc2c1ccc1ccccc21 (configuration not stated)
active: activation [1] 216% | activation [12] 119% | activation [15] 102% | activation [17] 222% | potentiation [18] 71.5% | potentiation [19] 270%
inactive: outcome [2] | outcome [3] | outcome [4] | outcome [5] | outcome [6] | outcome [7] | outcome [8] | outcome [9] | outcome [10] | outcome [11] | outcome [13] | outcome [14] | outcome [16] | outcome [20]

COc1cccc(C(=O)N(C)CC2CCN(CCc3cccc(C(F)(F)F)c3)CC2)c1
active: activation [1] 93% | activation [2] 77% | activation [10] 62.5%
inactive: outcome [3] | outcome [4] | outcome [5] | outcome [6] | outcome [7] | outcome [8] | outcome [9] | outcome [11] | outcome [12] | outcome [13] | outcome [14] | outcome [15] | outcome [16]

CCCOc1ccc(C(=O)NC(=S)NNC(=O)c2c(-c3ccccc3)noc2C)cc1
inactive: outcome [2] | outcome [3] | outcome [4] | outcome [5] | outcome [6] | outcome [7] | outcome [8] | outcome [9] | outcome [10] | outcome [11] | outcome [13] | outcome [14] | outcome [16] | outcome [17] | outcome [19] | outcome [20]
active: activation [1] 107% | activation [12] 92.6% | activation [15] 39.4% | potentiation [18] 28.5%

CC(C)(C)C(=O)NC(=S)NNC(=O)c1ccc(-c2ccccc2)cc1
inactive: outcome [3] | outcome [4] | outcome [5] | outcome [6] | outcome [7] | outcome [8] | outcome [9] | outcome [11] | outcome [13] | outcome [14] | outcome [16] | outcome [20]
active: activation [1] 257% | activation [2] 60% | activation [10] 35.5% | activation [12] 147% | activation [15] 83.6% | activation [17] 308% | potentiation [18] 163% | potentiation [19] 430%

Cc1ccc(C)c(S(=O)(=O)N2CCN(C(=O)CCc3nc4ccccc4c(=O)[nH]3)CC2)c1
active: activation [1] 153% | activation [10] 39% | activation [12] 25.2%
inactive: outcome [2] | outcome [3] | outcome [4] | outcome [5] | outcome [6] | outcome [7] | outcome [8] | outcome [9] | outcome [11] | outcome [13] | outcome [14] | outcome [15] | outcome [16]

Fc1ccc(C2CCNCC2COc2ccc3c(c2)OCO3)cc1 (configuration not stated)
inactive: outcome [2] | outcome [3] | outcome [4] | outcome [5] | outcome [6] | outcome [7] | outcome [8] | outcome [9] | outcome [10] | outcome [11] | outcome [13] | outcome [14] | outcome [16]
active: activation [1] 202% | activation [12] 26.8% | activation [15] 15.8%

Cc1ccc(/C=N\NC(=O)C2COc3cc4ccccc4cc3O2)o1 (configuration not stated)
inactive: outcome [2] | outcome [3] | outcome [4] | outcome [5] | outcome [6] | outcome [7] | outcome [8] | outcome [9] | outcome [11] | outcome [13] | outcome [14] | outcome [15] | outcome [16]
active: activation [1] 102% | activation [10] 27% | activation [12] 40.6%

CC(c1cccnc1)N(CCN(C)C)C(=O)Nc1ccc(Cl)c(Cl)c1 (configuration not stated)
active: activation [10] 34%
inactive: outcome [1] | outcome [2] | outcome [3] | outcome [4] | outcome [5] | outcome [6] | outcome [7] | outcome [8] | outcome [9] | outcome [11] | outcome [12] | outcome [13] | outcome [14] | outcome [15] | outcome [16]

Cc1occc1C(=O)NNC(=S)NC(=O)COc1ccc(Cl)cc1Cl
inactive: outcome [2] | outcome [3] | outcome [4] | outcome [5] | outcome [6] | outcome [7] | outcome [8] | outcome [9] | outcome [10] | outcome [11] | outcome [13] | outcome [14] | outcome [16] | outcome [20]
active: activation [1] 108% | activation [12] 58.4% | activation [15] 18.4% | activation [17] 256% | potentiation [18] 259% | potentiation [19] 442%

Cc1cccc(C)c1OCC(O)CN (configuration not stated)
active: activation [1] 90% | activation [10] 30.5% | activation [12] 20.1%
inactive: outcome [2] | outcome [3] | outcome [4] | outcome [5] | outcome [6] | outcome [7] | outcome [8] | outcome [9] | outcome [11] | outcome [13] | outcome [14] | outcome [15] | outcome [16]
